Records with an inconclusive call do not appear. The source made the active and inactive calls. Unless noted, calls follow the shape of the dose curve; as a rule, active = well fitted curve in the direction sought with a large enough effect; inconclusive = small, poorly fitted or top-dose-only effect, or another doubt; inactive = no such curve, though single readings can be large; an effect the other way counts as inactive or inconclusive.
Experiments:
7G8 = experiment: qHTS profiling for inhibitors of Plasmodium falciparum proliferation (AID 504749); also: nearly all actives have a fitted effect of over 60% in size; also: potency is read from the fitted curve at half-maximal effect; conditions: P. falciparum in erythrocytes, SYBR Green DNA, 72 h; series mostly up to 12.8 µM
Procedure, shortened: (§1)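 Each compound contacts P. falciparum-infected red blood cells for 72 h at 37 C; lysis buffer (Tris, EDTA, saponin, Triton X, SYBR Green I) is added and fluorescence measured next morning; values normalized to controls.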

CP203 = experiment: as above; conditions: P. falciparum in erythrocytes, SYBR Green DNA, 72 h; series mostly up to 12.8 µM
Procedure, shortened: as §1

CP211 = experiment: as above; conditions: P. falciparum in erythrocytes, SYBR Green DNA, 72 h; series mostly up to 12.8 µM
Procedure, shortened: as §1

CP237 = experiment: as above; conditions: P. falciparum in erythrocytes, SYBR Green DNA, 72 h; series mostly up to 12.8 µM
Procedure, shortened: as §1

CP269 = experiment: as above; conditions: P. falciparum in erythrocytes, SYBR Green DNA, 72 h; series mostly up to 12.8 µM
Procedure, shortened: as §1

CP291 = experiment: as above; conditions: P. falciparum in erythrocytes, SYBR Green DNA, 72 h; series mostly up to 12.8 µM
Procedure, shortened: as §1

DFO2036 = experiment: as above; conditions: P. falciparum in erythrocytes, SYBR Green DNA, 72 h; series mostly up to 12.8 µM
Procedure, shortened: as §1

DIV14 = experiment: as above; conditions: P. falciparum in erythrocytes, SYBR Green DNA, 72 h; series mostly up to 12.8 µM
Procedure, shortened: as §1

DIV17 = experiment: as above; conditions: P. falciparum in erythrocytes, SYBR Green DNA, 72 h; series mostly up to 12.8 µM
Procedure, shortened: as §1

GB4 = experiment: as above; conditions: P. falciparum in erythrocytes, SYBR Green DNA, 72 h; series mostly up to 12.8 µM
Procedure, shortened: as §1

ICS = experiment: as above; conditions: P. falciparum in erythrocytes, SYBR Green DNA, 72 h; series mostly up to 12.8 µM
Procedure, shortened: as §1

PC26 = experiment: as above; conditions: P. falciparum in erythrocytes, SYBR Green DNA, 72 h; series mostly up to 12.8 µM
Procedure, shortened: as §1

W2 = experiment: as above; conditions: P. falciparum in erythrocytes, SYBR Green DNA, 72 h; series mostly up to 12.8 µM
Procedure, shortened: as §1

[1] = biological target: Cytochrome P450 3A4 (Homo sapiens) (UniProt P08684); experiment: qHTS Assay for Inhibitors and Substrates of Cytochrome P450 3A4 (AID 884); also: nearly all actives have a fitted effect of over 50% in size; also: potency is read from the fitted curve at half-maximal effect
Procedure, shortened: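 Luminescent readout of luciferin produced by CYP3A4 (20 nM) dealkylation of Luciferin-PPXE, 25 uM (its KM). NADPH-driven reaction ran 60 min at RT after 10 min compound preincubation; data scaled to 57 uM ketoconazole as 100% inhibition.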

[2] = biological target: Cytochrome P450 3A4 (Homo sapiens) (UniProt P08684); experiment: qHTS Assay for Activators of Cytochrome P450 3A4 (AID 885); also: nearly all actives have a fitted effect of over 65% in size; also: potency is read from the fitted curve at half-maximal effect
Procedure, shortened: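 CYP3A4 activity: Luciferin-PPXE O-dealkylation, 25uM substrate, 200mM KPO4, RT throughout. Read-out is luciferase luminescence; higher values reflect activation.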

[3] = biological target: Cytochrome P450 2D6 (Homo sapiens) (UniProt P10635); experiment: qHTS Assay for Inhibitors and Substrates of Cytochrome P450 2D6 (AID 891); also: nearly all actives have a fitted effect of over 60% in size; also: potency is read from the fitted curve at half-maximal effect
Procedure, shortened: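 Luminescent read-out of luciferin formed by 5 nM human CYP2D6 demethylating 30 uM Luciferin-ME EGE (Km level) over 60 min at room temperature after NADPH regeneration addition. Data normalized to full inhibition by 1.43 uM quinidine.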

[4] = biological target: Cytochrome P450 2C9 (Homo sapiens) (UniProt P11712); experiment: qHTS Assay for Inhibitors and Substrates of Cytochrome P450 2C9 (AID 883); also: nearly all actives have a fitted effect of over 60% in size; also: potency is read from the fitted curve at half-maximal effect
Procedure, shortened: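 10nM CYP2C9 + 100uM Luciferin-H (=KM), 25mM KPO4; cpd 10 min 37C; NADPH regen, 60 min 37C; stop/detect with P450 Glo-Buffer 20 min; luminescence. Norm. to 57uM sulphaphenazole as full inhibition.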

[5] = biological target: Cytochrome P450 2C19 (Homo sapiens) (UniProt P33261); experiment: qHTS Assay for Inhibitors and Substrates of Cytochrome P450 2C19 (AID 899); also: nearly all actives have a fitted effect of over 60% in size; also: potency is read from the fitted curve at half-maximal effect
Procedure, shortened: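 Luminescent read-out of luciferin formed from Luciferin-H EGE (10uM, equal to KM). Enzyme 5nM in 50mM KPO4; compound added, 10 min at 37C, then NADPH regenerating system for 60 min at 37C. Full inhibition defined by 57uM ketoconazole.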

[6] = S16 Schwann cell PMP22 intronic element beta-lactamase assay (AID 624044; calls by dose curve; also: nearly all actives have a fitted effect of over 15% in size)
Procedure, shortened: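 Beta-lactamase reporter under a PMP22 intronic regulatory element in stable S16 rat Schwann cells; 24 h compound exposure. 460 nm blue signal normalized between DMSO (0%) and potassium clavulanate, with 535 nm FRET tracking viability; curves classed by r2 and response.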

CP335 = experiment: qHTS profiling for inhibitors of Plasmodium falciparum proliferation (AID 504749); also: nearly all actives have a fitted effect of over 60% in size; also: potency is read from the fitted curve at half-maximal effect; conditions: P. falciparum in erythrocytes, SYBR Green DNA, 72 h; series mostly up to 12.8 µM
Procedure, shortened: as §1

Measured: Potency

Cytochrome P450 2D6 (Homo sapiens), sequence (P10635 whole entry, looked up): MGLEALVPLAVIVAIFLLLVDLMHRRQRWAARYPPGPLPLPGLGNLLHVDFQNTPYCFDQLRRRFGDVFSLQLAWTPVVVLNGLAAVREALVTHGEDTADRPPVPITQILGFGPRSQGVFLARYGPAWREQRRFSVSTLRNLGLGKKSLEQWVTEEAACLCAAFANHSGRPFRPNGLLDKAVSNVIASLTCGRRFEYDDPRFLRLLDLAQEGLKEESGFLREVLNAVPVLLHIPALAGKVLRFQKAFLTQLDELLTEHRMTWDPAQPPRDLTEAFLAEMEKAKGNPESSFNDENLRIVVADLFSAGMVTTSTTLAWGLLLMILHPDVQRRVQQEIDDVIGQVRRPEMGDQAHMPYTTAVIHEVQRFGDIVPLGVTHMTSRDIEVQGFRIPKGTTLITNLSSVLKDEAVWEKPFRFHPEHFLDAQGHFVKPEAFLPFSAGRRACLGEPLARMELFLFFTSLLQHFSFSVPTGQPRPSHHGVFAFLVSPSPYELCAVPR
Cytochrome P450 2C9 (Homo sapiens), sequence (P11712 whole entry, looked up): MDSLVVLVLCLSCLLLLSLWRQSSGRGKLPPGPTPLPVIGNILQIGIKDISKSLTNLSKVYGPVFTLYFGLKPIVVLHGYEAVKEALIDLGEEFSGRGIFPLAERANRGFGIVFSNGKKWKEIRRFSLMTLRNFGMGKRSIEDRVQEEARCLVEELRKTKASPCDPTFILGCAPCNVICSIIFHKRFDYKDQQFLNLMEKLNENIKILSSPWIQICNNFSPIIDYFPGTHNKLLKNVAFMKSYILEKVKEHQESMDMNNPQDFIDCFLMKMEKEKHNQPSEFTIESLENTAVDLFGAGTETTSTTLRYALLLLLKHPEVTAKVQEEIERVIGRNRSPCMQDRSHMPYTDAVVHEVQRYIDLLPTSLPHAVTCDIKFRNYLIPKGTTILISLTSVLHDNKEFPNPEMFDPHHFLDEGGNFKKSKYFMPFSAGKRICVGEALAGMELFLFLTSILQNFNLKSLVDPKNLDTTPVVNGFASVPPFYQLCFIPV
Cytochrome P450 3A4 (Homo sapiens), sequence (P08684 whole entry, looked up): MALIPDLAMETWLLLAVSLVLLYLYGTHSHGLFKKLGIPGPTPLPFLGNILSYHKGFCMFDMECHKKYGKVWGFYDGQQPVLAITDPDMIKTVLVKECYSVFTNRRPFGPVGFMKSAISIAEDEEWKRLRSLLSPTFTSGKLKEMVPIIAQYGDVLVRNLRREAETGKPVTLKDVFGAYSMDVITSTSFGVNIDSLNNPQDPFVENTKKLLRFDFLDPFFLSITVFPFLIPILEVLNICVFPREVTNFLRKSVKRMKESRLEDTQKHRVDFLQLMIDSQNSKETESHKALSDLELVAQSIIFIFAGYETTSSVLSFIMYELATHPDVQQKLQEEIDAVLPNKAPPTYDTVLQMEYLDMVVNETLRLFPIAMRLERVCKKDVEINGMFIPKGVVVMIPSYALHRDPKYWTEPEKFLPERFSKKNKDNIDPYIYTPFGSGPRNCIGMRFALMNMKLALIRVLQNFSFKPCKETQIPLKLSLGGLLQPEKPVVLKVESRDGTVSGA
Cytochrome P450 2C19 (Homo sapiens), sequence (P33261 whole entry, looked up): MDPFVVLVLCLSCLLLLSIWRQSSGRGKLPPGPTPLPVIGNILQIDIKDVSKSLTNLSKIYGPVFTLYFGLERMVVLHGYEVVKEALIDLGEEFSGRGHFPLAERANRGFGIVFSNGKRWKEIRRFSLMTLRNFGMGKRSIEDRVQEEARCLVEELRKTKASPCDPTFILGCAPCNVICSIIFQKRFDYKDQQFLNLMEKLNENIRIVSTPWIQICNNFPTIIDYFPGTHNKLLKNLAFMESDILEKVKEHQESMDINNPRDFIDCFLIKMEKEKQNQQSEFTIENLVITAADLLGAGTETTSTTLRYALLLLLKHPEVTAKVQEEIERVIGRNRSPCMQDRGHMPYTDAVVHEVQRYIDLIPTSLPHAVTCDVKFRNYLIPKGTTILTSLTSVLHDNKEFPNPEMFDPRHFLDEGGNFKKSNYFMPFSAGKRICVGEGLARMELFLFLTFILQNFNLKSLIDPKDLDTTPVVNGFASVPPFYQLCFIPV

COc1ccc([C@@H]2CC(=O)c3c(O)cc(O[C@H]4O[C@@H](CO[C@H]5O[C@@H](C)[C@@H](O)[C@@H](O)[C@@H]5O)[C@@H](O)[C@@H](O)[C@@H]4O)cc3O2)cc1O
not listed: [1] | [2] | [3] | [4] | [5] | [6] | CP335
inactive: all other assays above

CN(C)c1ccc(-c2nccc(NCc3ccccc3)n2)cc1
active: [1] 7.94 µM | [3] 3.16 µM
inactive: [2]

NC(=O)N/N=C\c1ccc([N+](=O)[O-])o1
inactive: [2]

Cn1c(-c2ccc3c(c2)OCO3)cc(=O)c2ccccc21
active: [3] 1.58 µM
inactive: [2]

CC(=O)N[C@H](CS)C(=O)O
inactive: [4] | [1] | [3] | [5]

NC(=O)N[C@H]1NC(=O)NC1=O
not listed: DFO2036 | GB4 | [1] | [2] | [3] | [4] | [5]
inactive: all other assays above

CC(=O)C[C@H](c1ccc([N+](=O)[O-])cc1)c1c(O)c2ccccc2oc1=O
active: [4] 0.631 µM
not listed: DFO2036 | [1] | [2] | [3] | [5]
inactive: all other assays above

COc1c(O[C@H]2O[C@@H](CO)[C@@H](O)[C@@H](O)[C@@H]2O)cc2c(c1OC)-c1ccc(SC)c(=O)cc1[C@H](NC(C)=O)CC2
not listed: DFO2036 | [1] | [2] | [3] | [4] | [5] | [6]
inactive: all other assays above

C=CC1=C(C(=O)O)N2C(=O)[C@@H](NC(=O)/C(=N\OCC(=O)O)c3csc(N)n3)[C@@H]2SC1
not listed: [1] | [2] | [3] | [4] | [5]
inactive: all other assays above

NC(=O)c1cc[n+](CC2=C(C(=O)[O-])N3C(=O)[C@@H](NC(=O)Cc4cccs4)[C@@H]3SC2)cc1
not listed: 7G8 | CP203 | CP291 | [1] | [2] | [3] | [4] | [5]
inactive: all other assays above

NC(=O)c1ccc[n+]([C@@H]2O[C@H](COP(=O)([O-])OP(=O)(O)OC[C@H]3O[C@@H](n4cnc5c(N)ncnc54)[C@@H](O)[C@@H]3O)[C@@H](O)[C@@H]2O)c1
not listed: PC26 | [2] | [6]
inactive: all other assays above

Cc1c(C)c2c(c(C)c1O)CC[C@@](C)(C(=O)O)O2
inactive: [2]

C[C@H](C(=O)O)c1cccc(Oc2ccccc2)c1
not listed: 7G8 | [1] | [2] | [3] | [4] | [5]
inactive: all other assays above

CC(=O)OCC(=O)[C@@]1(O)[C@H](C)C[C@@H]2[C@H]3CCC4=CC(=O)C=C[C@]4(C)[C@]3(F)[C@@H](O)C[C@@]21C
not listed: DFO2036 | [1] | [2] | [3] | [4] | [5] | [6]
inactive: all other assays above

Cc1ccc(S(=O)(=O)NC(=O)NN2C[C@H]3CCC[C@@H]3C2)cc1
not listed: [1] | [2] | [3] | [4] | [5]
inactive: all other assays above

CC[C@H](CO)NCCN[C@@H](CC)CO
not listed: [1] | [2] | [3] | [5]
inactive: all other assays above

C#C[C@@]1(O)CC[C@@H]2[C@@H]3CCC4=CC(=O)CC[C@@H]4[C@H]3CC[C@]21C
active: [5] 5.01 µM

NS(=O)(=O)c1cc2c(cc1Cl)N[C@@H](C(Cl)Cl)NS2(=O)=O
not listed: W2 | [1] | [2] | [3] | [4] | [5]
inactive: all other assays above

CCC(=O)O[C@@]1(C(=O)SCF)[C@@H](C)C[C@H]2[C@@H]3C[C@@H](F)C4=CC(=O)C=C[C@@]4(C)[C@]3(F)[C@@H](O)C[C@]21C
inactive: [6] | CP203 | CP211 | CP291
active: 7G8 2.82 µM | ICS 2.51 µM | W2 3.22 µM

C[C@@]12C=CC(=O)C=C1CC[C@@H]1[C@@H]2[C@H](O)C[C@]2(C)[C@@H]1CC[C@]2(O)C(=O)CO
inactive: [5]

CC(=O)CC(=O)[C@@]1(O)CC[C@@H]2[C@@H]3C=C(C)C4=CC(=O)CC[C@@H]4[C@H]3CC[C@]21C
active: [2] 2.51 µM | [5] 5.01 µM
inactive: [1]

C[C@@H]1Cc2ccccc2N1NC(=O)c1ccc(Cl)c(S(N)=O)c1 (some centres undefined)
not listed: 7G8 | [1] | [2] | [3] | [4] | [5] | [6]
inactive: all other assays above

NS(=O)(=O)c1cc2c(cc1C(F)(F)F)N[C@H](Cc1ccccc1)NS2(=O)=O
not listed: [1] | [3] | [4] | [5] | [6]
inactive: all other assays above

CC1(C)O[C@H]2C[C@@H]3[C@H]4CCC5=CC(=O)CC[C@@]5(C)[C@]4(F)[C@@H](O)C[C@@]3(C)[C@@]2(C(=O)CCl)O1
active: 7G8 1.58 µM | DIV14 5.1 µM | DIV17 6.42 µM | GB4 5.73 µM | ICS 0.891 µM | PC26 6.42 µM | W2 4.55 µM
inactive: [6]

CCC[C@@H]1O[C@@H]2C[C@@H]3[C@H]4CCC5=CC(=O)C=C[C@@]5(C)[C@H]4[C@H](O)C[C@@]3(C)[C@@]2(C(=O)CO)O1
inactive: [6]
active: 7G8 4.47 µM | CP335 10.7 µM | DIV14 9.53 µM | ICS 6.31 µM | PC26 7.57 µM | W2 6.01 µM

C[C@H]1CC[C@]2(OC1)O[C@@H]1C[C@@H]3[C@@H]4CC[C@H]5C[C@@H](O)CC[C@]5(C)[C@@H]4CC(=O)[C@@]3(C)[C@H]1[C@@H]2C
not listed: [1] | [2] | [3] | [4] | [5] | [6]
inactive: all other assays above

CCCC[C@H](CC)CN1CN(C[C@@H](CC)CCCC)CC(C)(N)C1
active: [3] 1.26 µM | ICS 4.47 µM
not listed: 7G8 | CP237 | W2 | [1] | [2] | [4] | [5]
inactive: all other assays above

CCOC(=O)C1=C(C)NC(C)=C(C(=O)OC)[C@@H]1c1cccc([N+](=O)[O-])c1
inactive: [2]
active: [4] 0.316 µM | [5] 0.126 µM

COCC(=O)Nc1c(I)c(C(=O)NC[C@@H](O)CO)c(I)c(C(=O)N(C)C[C@@H](O)CO)c1I
not listed: [1] | [2] | [3] | [4] | [5]
inactive: all other assays above

CC(C)NC[C@H]1CCc2cc(CO)c([N+](=O)[O-])cc2N1
not listed: CP211 | [1] | [2] | [3] | [4] | [5] | [6]
inactive: all other assays above

— PubChem BioAssay (NCATS)
